This is an account of results in PMC7862700, “An all-to-all approach to the identification of sequence-specific readers for epigenetic DNA modifications on cytosine”.

Assay in all cases: DAPPL (digital affinity profiling via proximity ligation, sequencing); 10 mM Tris-HCl pH 7.5, 50 mM NaCl, 1 mM DTT, 4% glycerol, room temperature, 30 min; GST-TFs on glutathione beads, 16-mer random dsDNA library, 0.1% formaldehyde crosslink after washing; high values mean tight binding
One test concerns the target T1, FEV (Homo sapiens, UniProt Q99581 1-238).
T1 sequence: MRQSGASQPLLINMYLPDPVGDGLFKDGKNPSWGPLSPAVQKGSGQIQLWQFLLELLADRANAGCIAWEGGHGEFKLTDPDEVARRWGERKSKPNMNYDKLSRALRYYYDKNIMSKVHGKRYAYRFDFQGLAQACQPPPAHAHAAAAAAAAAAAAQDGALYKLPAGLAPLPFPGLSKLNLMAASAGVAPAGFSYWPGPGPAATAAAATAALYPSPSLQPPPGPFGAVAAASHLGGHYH
As to conditions: protein: recombinant; tags: N-terminal GST; dsDNA, one strand shown. The method in brief: (§1)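 After expression in yeast as GST fusions, human transcription factors were bound to glutathione beads, DNA-barcoded and mixed with a tag-only sample. The pools were incubated with 200 nmole of a 16-mer random double-stranded DNA library in Tris/NaCl/DTT/glycerol buffer (30 min, room temperature), washed and crosslinked with 0.1% formaldehyde. Proximity ligation with BsaI/T4 ligase ran for 1 h at 37 °C, before PCR amplification and sequencing on an Illumina NextSeq500. Binding signal is a hexamer's read frequency for a factor divided by its frequency for the tag-only sample.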

In another test the target is ETV5 (Homo sapiens, UniProt P41161 1-510). As to conditions: protein: recombinant; tags: N-terminal GST; dsDNA, one strand shown. The procedure, abridged:
as §1

A further test addresses HSF1 (Homo sapiens, UniProt Q00613 1-529). As to conditions: protein: recombinant; tags: N-terminal GST; chain copies: 3; dsDNA, one strand shown. The procedure, abridged:
as §1

The target of another test is T2, SPIC (Homo sapiens, UniProt Q8N5J4 1-248).
T2 sequence: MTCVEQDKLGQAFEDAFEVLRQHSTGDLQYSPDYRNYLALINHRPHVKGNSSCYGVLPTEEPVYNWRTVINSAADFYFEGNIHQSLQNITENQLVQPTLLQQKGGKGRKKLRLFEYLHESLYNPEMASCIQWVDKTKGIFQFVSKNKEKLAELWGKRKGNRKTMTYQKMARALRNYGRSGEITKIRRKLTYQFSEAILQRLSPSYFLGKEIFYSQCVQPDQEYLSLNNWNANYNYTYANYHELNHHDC
As to conditions: protein: recombinant; tags: N-terminal GST; dsDNA, one strand shown. The method in brief: as §1

The target in another test is ELF4 (Homo sapiens, UniProt Q99607 1-663). As to conditions: protein: recombinant; tags: N-terminal GST; dsDNA, one strand shown. The method in brief:
as §1

The target of a further test is T3, ELK4 (Homo sapiens, UniProt P28324-2 1-405).
T3 sequence: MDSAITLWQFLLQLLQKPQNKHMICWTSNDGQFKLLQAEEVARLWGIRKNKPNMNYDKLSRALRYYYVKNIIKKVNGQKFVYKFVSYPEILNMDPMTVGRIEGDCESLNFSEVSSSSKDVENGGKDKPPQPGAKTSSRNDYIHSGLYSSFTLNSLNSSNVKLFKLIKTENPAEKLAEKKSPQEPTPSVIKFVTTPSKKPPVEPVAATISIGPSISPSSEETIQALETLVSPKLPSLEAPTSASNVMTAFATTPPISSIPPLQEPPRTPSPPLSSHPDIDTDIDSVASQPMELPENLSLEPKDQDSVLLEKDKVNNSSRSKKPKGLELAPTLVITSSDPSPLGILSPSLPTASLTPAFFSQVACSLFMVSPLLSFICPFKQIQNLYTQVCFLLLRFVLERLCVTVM
As to conditions: protein: recombinant; tags: N-terminal GST; dsDNA, one strand shown. The procedure, abridged: as §1

The next test deals with T4, ETV2 (Homo sapiens, UniProt O00321 1-342).
T4 sequence: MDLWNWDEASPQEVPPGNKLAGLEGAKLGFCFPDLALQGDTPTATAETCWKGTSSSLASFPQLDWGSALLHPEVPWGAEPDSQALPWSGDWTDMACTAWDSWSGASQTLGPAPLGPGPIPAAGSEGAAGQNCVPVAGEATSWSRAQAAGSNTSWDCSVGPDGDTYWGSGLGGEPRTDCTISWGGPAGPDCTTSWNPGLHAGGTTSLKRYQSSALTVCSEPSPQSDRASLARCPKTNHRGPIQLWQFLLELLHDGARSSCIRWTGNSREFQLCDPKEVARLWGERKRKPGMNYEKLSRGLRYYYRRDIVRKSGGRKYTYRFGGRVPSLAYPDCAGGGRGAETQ
As to conditions: protein: recombinant; tags: N-terminal GST; dsDNA, one strand shown. The method in brief:
as §1

For another test, the target named is T5, ELF3 (Homo sapiens, UniProt P78545 1-371).
T5 sequence: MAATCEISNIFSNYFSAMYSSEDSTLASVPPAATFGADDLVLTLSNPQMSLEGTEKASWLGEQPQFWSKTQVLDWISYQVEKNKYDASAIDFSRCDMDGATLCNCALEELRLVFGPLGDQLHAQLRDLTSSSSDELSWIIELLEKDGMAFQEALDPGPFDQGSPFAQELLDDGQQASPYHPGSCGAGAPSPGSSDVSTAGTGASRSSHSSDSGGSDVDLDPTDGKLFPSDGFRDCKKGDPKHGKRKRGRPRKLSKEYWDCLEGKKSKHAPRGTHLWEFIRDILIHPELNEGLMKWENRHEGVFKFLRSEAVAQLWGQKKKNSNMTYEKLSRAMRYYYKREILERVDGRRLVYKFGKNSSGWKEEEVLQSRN
As to conditions: protein: recombinant; tags: N-terminal GST; dsDNA, one strand shown. The method in brief: as §1

For a further test, the target named is CRX (Homo sapiens, UniProt O43186 1-299). As to conditions: protein: recombinant; tags: N-terminal GST; dsDNA, one strand shown. The procedure, abridged: as §1
A further test deals with ETV1 (Homo sapiens, UniProt P50549 1-477). As to conditions: protein: recombinant; tags: N-terminal GST; dsDNA, one strand shown. The procedure, abridged: as §1
A further test deals with T6, ERF (Homo sapiens, UniProt P50548 1-548).
T6 sequence: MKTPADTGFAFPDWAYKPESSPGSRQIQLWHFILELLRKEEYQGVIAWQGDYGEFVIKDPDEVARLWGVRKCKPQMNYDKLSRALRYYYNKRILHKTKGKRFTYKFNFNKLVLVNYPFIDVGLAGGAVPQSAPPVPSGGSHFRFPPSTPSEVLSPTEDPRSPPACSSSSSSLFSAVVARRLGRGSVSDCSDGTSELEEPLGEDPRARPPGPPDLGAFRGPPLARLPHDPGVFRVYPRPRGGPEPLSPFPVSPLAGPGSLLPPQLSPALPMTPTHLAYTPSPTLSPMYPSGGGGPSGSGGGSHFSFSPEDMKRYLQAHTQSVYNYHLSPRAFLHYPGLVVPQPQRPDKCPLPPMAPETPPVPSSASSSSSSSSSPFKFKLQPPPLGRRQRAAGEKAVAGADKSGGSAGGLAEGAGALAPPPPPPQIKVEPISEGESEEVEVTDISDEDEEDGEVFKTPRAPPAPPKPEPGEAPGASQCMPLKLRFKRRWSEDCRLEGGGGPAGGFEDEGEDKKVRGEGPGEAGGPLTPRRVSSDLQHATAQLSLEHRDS
As to conditions: protein: recombinant; tags: N-terminal GST; dsDNA, one strand shown. The method in brief:
as §1

The target of the next test is T7, ETV3L (Homo sapiens, UniProt Q6ZN32 1-361).
T7 sequence: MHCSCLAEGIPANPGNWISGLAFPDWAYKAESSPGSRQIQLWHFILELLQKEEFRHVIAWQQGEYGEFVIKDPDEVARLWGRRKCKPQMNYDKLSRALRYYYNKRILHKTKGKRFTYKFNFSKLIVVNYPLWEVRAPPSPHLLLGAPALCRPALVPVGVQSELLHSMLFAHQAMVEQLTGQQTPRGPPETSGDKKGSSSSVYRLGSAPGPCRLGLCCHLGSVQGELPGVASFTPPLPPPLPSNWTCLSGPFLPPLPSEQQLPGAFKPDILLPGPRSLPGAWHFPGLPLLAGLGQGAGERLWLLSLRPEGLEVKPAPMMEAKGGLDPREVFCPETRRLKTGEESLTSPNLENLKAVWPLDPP
As to conditions: protein: recombinant; tags: N-terminal GST; dsDNA, one strand shown. The procedure, abridged: as §1

The target of another test is T8, ETS2 (Homo sapiens, UniProt P15036 1-469).
T8 sequence: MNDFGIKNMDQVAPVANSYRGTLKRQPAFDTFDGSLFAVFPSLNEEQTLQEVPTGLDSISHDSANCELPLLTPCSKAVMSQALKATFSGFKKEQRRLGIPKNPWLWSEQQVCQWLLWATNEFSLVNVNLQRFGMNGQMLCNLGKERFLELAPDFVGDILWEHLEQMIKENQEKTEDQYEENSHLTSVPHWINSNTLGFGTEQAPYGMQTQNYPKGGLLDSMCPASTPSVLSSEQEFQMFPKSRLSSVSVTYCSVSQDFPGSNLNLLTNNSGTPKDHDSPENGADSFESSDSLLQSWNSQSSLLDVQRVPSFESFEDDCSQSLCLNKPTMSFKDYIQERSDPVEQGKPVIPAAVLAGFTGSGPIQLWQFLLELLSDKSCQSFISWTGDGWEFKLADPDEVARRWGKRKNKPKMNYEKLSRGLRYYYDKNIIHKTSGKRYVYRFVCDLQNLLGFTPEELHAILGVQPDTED
As to conditions: protein: recombinant; tags: N-terminal GST; dsDNA, one strand shown. The method in brief:
as §1

A further test concerns the target T9, SPDEF (Homo sapiens, UniProt O95238 1-335).
T9 sequence: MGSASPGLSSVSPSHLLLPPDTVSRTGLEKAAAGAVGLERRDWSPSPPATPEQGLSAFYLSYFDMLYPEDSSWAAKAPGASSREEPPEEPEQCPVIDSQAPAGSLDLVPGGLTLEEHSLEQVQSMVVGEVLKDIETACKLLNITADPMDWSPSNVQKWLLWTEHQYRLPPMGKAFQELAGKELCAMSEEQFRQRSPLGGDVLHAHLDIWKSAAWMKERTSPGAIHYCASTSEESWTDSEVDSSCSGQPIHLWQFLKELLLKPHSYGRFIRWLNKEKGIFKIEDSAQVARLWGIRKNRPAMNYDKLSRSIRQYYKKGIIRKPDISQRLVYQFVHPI
As to conditions: protein: recombinant; tags: N-terminal GST; dsDNA, one strand shown. The method in brief:
as §1

In the next test the target is T10, ETV7 (Homo sapiens, UniProt Q9Y603 1-341).
T10 sequence: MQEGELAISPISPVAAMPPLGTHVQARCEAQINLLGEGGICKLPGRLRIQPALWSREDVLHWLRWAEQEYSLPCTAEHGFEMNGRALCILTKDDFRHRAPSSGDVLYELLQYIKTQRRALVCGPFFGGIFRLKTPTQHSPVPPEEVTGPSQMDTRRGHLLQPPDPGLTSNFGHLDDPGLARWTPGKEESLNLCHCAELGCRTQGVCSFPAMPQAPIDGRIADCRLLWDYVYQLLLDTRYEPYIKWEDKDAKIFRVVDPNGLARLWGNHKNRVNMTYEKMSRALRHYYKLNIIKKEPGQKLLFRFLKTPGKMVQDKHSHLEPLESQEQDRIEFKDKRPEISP
As to conditions: protein: recombinant; tags: N-terminal GST; dsDNA, one strand shown. The method in brief: as §1

A further test addresses T11, ELF5 (Homo sapiens, UniProt Q9UKW6-2 1-255).
T11 sequence: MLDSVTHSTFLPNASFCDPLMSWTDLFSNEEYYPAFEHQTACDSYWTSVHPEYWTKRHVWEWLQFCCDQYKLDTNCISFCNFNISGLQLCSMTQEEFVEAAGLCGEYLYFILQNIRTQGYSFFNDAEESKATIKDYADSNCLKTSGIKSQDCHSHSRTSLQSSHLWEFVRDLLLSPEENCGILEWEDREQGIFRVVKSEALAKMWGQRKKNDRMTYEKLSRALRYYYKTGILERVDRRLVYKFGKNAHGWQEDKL
As to conditions: protein: recombinant; tags: N-terminal GST; dsDNA, one strand shown. The method in brief: as §1

In another test the target is T12, ETV3 (Homo sapiens, UniProt P41162-2 1-143).
T12 sequence: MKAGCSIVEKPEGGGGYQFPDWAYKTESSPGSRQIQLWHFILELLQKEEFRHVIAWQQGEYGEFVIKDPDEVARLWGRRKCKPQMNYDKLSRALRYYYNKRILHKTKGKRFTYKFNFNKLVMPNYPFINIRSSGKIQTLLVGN
As to conditions: protein: recombinant; tags: N-terminal GST; dsDNA, one strand shown. The method in brief: as §1

A further test addresses ETV6 (Homo sapiens, UniProt P41212 1-452). As to conditions: protein: recombinant; tags: N-terminal GST; dsDNA, one strand shown. The method in brief: as §1

Sequence of CRX (O43186 whole entry): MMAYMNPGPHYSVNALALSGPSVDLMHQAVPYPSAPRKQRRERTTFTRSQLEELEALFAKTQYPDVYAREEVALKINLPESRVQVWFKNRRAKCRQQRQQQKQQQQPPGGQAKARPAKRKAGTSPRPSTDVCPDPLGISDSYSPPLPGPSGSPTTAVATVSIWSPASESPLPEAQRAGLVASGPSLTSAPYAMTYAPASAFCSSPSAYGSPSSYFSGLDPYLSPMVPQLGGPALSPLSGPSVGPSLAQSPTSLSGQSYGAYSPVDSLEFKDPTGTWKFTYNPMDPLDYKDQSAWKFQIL
Sequence of ETV6 (P41212 whole entry): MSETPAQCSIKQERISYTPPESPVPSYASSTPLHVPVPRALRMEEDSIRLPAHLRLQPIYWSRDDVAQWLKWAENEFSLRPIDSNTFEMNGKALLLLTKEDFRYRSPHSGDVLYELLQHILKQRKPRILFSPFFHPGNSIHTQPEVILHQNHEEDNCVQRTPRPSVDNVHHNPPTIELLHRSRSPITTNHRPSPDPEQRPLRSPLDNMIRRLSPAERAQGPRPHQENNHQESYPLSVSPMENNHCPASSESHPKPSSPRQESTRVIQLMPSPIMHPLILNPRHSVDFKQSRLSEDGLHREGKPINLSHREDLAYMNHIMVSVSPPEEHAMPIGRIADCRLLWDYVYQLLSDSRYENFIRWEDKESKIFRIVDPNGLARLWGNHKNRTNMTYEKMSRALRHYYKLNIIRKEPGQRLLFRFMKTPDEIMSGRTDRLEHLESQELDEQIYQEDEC
Sequence of ETV1 (P50549 whole entry): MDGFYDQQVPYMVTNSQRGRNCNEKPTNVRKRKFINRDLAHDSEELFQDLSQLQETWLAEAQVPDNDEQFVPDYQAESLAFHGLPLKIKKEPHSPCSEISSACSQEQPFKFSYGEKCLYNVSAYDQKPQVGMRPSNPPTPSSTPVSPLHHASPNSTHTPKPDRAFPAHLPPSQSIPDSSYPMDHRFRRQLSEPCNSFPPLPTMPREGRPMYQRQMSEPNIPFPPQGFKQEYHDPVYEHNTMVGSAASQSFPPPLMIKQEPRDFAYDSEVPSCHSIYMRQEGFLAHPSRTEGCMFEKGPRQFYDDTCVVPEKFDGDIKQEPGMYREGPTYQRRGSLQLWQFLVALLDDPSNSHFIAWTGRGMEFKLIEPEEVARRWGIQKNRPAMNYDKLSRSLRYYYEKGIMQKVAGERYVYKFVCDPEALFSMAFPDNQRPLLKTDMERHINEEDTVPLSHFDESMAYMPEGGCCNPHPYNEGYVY
Sequence of HSF1 (Q00613 whole entry): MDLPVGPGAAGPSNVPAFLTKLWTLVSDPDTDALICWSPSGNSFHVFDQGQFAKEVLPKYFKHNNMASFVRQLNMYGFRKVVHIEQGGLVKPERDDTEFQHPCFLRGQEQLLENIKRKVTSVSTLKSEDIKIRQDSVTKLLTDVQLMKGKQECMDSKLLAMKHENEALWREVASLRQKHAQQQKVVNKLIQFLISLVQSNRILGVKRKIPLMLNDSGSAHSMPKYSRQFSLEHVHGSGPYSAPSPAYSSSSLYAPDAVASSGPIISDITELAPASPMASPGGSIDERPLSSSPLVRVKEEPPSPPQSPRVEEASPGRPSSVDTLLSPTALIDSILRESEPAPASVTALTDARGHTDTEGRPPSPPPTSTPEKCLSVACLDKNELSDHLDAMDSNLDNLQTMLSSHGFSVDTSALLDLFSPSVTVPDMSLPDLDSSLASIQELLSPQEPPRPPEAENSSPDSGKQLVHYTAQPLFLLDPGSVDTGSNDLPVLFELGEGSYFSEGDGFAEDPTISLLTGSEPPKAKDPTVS
Sequence of ETV5 (P41161 whole entry): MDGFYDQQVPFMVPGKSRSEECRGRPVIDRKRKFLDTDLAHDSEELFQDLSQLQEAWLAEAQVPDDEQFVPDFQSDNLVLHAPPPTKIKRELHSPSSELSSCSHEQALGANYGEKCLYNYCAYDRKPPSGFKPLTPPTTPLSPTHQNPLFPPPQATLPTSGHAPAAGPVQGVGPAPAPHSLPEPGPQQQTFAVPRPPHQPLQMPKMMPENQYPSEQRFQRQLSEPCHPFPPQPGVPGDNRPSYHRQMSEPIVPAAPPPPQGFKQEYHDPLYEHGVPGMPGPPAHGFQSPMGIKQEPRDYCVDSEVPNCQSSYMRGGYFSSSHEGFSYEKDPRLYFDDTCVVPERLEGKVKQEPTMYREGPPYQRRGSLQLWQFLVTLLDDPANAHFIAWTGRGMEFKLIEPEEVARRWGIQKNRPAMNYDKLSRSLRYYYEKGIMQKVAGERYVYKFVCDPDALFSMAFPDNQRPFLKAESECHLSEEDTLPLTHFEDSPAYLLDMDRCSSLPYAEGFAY
Sequence of ELF4 (Q99607 whole entry): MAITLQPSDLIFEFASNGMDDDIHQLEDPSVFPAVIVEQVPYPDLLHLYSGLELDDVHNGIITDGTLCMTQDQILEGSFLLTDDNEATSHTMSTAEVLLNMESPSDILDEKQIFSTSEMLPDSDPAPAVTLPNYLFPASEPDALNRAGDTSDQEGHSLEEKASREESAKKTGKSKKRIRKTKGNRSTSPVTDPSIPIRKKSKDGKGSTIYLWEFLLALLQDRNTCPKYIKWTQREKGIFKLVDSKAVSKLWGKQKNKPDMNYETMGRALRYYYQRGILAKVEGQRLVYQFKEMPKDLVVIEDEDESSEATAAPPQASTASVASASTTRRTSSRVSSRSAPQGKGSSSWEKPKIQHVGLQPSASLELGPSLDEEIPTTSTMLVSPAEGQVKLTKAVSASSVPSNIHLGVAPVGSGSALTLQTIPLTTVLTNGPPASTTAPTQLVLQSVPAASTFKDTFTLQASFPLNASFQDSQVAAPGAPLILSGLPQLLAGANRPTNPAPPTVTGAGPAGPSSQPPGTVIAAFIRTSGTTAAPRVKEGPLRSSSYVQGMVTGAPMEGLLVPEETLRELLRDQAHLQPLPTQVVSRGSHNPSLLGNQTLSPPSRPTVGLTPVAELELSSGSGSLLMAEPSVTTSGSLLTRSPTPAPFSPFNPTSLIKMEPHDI

In the case of TAGCTT, the binding signal in the test with FEV is 1.2 fold enrichment (6-mer frequency, TF over GST control); with ETV5, 1.31 fold enrichment (6-mer frequency, TF over GST control); with HSF1, 1.4 fold enrichment (6-mer frequency, TF over GST control); with SPIC, 1.28 fold enrichment (6-mer frequency, TF over GST control); with ELF4, 1.1 fold enrichment (6-mer frequency, TF over GST control); with ELK4, 1.21 fold enrichment (6-mer frequency, TF over GST control). For the same sequence, the binding signal is 1.15 fold enrichment (6-mer frequency, TF over GST control) with ETV2; 1.33 fold enrichment (6-mer frequency, TF over GST control) in the test with ELF3; 1.83 fold enrichment (6-mer frequency, TF over GST control) with CRX; 1.2 fold enrichment (6-mer frequency, TF over GST control) with ETV1; 1.29 fold enrichment (6-mer frequency, TF over GST control) in the test with ERF; 1.24 fold enrichment (6-mer frequency, TF over GST control) with ETV3L. Further, the binding signal in the test with ETS2 was 1.29 fold enrichment (6-mer frequency, TF over GST control); in the test with SPDEF, 1.08 fold enrichment (6-mer frequency, TF over GST control); in the test with ETV7, 1.16 fold enrichment (6-mer frequency, TF over GST control); with ELF5 it was 1.22 fold enrichment (6-mer frequency, TF over GST control); with ETV3, 1.16 fold enrichment (6-mer frequency, TF over GST control); with ETV6, 1.28 fold enrichment (6-mer frequency, TF over GST control).
